From PubChem BioAssay AID540256 (National Center for Advancing Translational Sciences (NCATS), 2011)
Values joined by “and” are separate entries in the source; they are usually repeats but may differ in a detail not shown here. Equal entries are not always repeated. The whole screen tested about 300,000 compounds, of which about 3,700 (1.2%) were called active. A call without a number means that no potency is given here. About 20% were inconclusive and are not listed. This is one part of a sample in which actives are shown more often than they occur. The call rests on the fitted dose curve; tested in HEK293 cells.

assay: qHTS for Inhibitors of binding or entry into cells for Lassa Virus; conditions: Lassa virus pseudotype entry inhibition, cell reporter; series mostly up to 37.9 µM; further: nearly all actives have a fitted effect of over 50% in size
Potency means the concentration at half of the fitted maximal effect.

Row | SMILES | Potency
1 | CC(C)CC(=O)NC(=S)NCc1ccccc1 | inactive
2 | COc1ccc(CC(=O)Nc2nc(-c3ccc(F)c(F)c3)cs2)cc1OC | 11.2 µM (active)
3 | CCOC(=O)N1CCN(C(=O)COc2ccc3oc4c(c3c2)CCCC4)CC1 | 10 µM (active)
4 | O=C(NCc1cccnc1)c1cn(-c2ccccc2)nc1-c1cccs1 | inactive
5 | CCOc1ncccc1C(=O)Nc1ccc2c(c1)OCCO2 | inactive
6 | O=C1c2ccccc2C(=O)C1c1ccccc1F | inactive
7 | CCc1ccc(/C=N/NC(=O)c2ccc(OC3CCCC3)cc2)s1 | 2 µM (active)
8 | CN(Cc1ccccc1)C(=O)CSc1nc2ccccc2[nH]1 | inactive
9 | CCC(CC)C(=O)N1CCc2cc(OC)c(OC)cc2C1COc1ccc(F)cc1 (stereo not given) | inactive
10 | Cc1c(C(=O)Nc2cccc(S(=O)(=O)N3CCOCC3)c2)oc2ccccc12 | inactive
11 | c1ccc(-c2cc3c(NCC4COc5ccccc5O4)ncnc3s2)cc1 (stereo not given) | 11.6 µM (active)
12 | CCOc1ccc2[nH]c(=O)c(CN(CCCO)S(=O)(=O)c3ccc(F)cc3)cc2c1 | inactive
13 | CCn1c(=S)[nH]c2cc(S(=O)(=O)N3CCOCC3)ccc21 | inactive
14 | COc1ccc(C(=O)Nc2ccccc2C(=O)N/N=C/c2ccc(O)c(OC)c2)cc1 | 0.355 µM (active)
15 | CCOc1ccc(-c2nnc(-c3ccco3)o2)cc1 | 5.8 µM (active)
16 | Cc1ccc(-n2c(/C=C/c3cccc(C(F)(F)F)c3)nc3ccccc3c2=O)cc1 | inactive
17 | O=[N+]([O-])c1ccc(C=Nc2ccc(Cl)cc2Cl)s1 | 16.4 µM (active)
18 | O=C(NCC(c1ccco1)N1CCc2ccccc21)c1cccc(F)c1 (stereo not given) | inactive
19 | CSc1ccccc1N1CCN(CCCCCC(=O)NC2CCCc3ccccc32)CC1 (stereo not given) | 11.6 µM (active)
20 | Cc1cccc(N2CCN(C(=O)CCSCc3ccccc3F)CC2)c1C | inactive
21 | CCCN1CCN(C(=O)CCCNC(=O)c2ccc(Cl)cc2)CC1 | inactive
22 | CCOc1cc2ccccc2cc1C(=O)Nc1ccccn1 | inactive
23 | CCOc1cc(C(C(=O)NCC2CCCO2)N(C(=O)Cn2nnc3ccccc32)c2cccc(OC)c2)ccc1O (stereo not given) | inactive
24 | O=C(O)C1C2C=CC(O2)C1C(=O)Nc1ccccn1 (stereo not given) | inactive
25 | COc1cccc(NC(=O)CC2C(=O)NCCN2C(=S)Nc2ccc(F)cc2)c1 (stereo not given) | inactive
26 | CCN(CC(=O)Nc1ccccc1OC)C(=O)CC1CC2CCC1C2 (stereo not given) | inactive
27 | CC[C@H]1CN2CCc3cc(OC)c(OC)cc3[C@@H]2C[C@@H]1C[C@H]1NCCc2cc(OC)c(OC)cc21 | 580 nM (active) and 184 nM (active)

Row | SMILES | Potency
28 | CCCOc1ccc(C(=O)C(CCC(CNCC)C(=O)c2ccc(OCCC)cc2)CNCC)cc1 (stereo not given) | 13 µM (active)
29 | Cn1c(=O)[nH]c2c(c(C(=O)O)nn2C)c1=O | inactive
30 | Nc1cccnc1Sc1ccccc1 | inactive
31 | CSCCC1NC(=O)N(CC(=O)Nc2cccc(S(=O)(=O)N3CCCCCC3)c2)C1=O (stereo not given) | inactive
32 | CN(c1cccc(NC(=O)Nc2ccc(Cl)cc2)c1)S(C)(=O)=O | inactive
33 | O=C(Nc1nnc(S(=O)(=O)N2CCCc3ccccc32)s1)c1cccc(F)c1 | inactive
34 | Cc1c(C)c(C)c(S(=O)(=O)N2CCC3(CC2)OCCO3)c(C)c1C | inactive
35 | CC(CCc1ccccc1)NC(=O)COC(=O)c1ccc(F)cc1 (stereo not given) | inactive
36 | COc1cc2cc(C(=O)N/N=C/c3cccc(OC)c3OC)[nH]c2cc1OC | inactive
37 | Cc1ccc(-c2csc(NC(=O)c3cnccn3)n2)cc1C | inactive
38 | Cc1nc2cc3c(cc2s1)OCO3 | inactive
39 | CN(C)S(=O)(=O)c1cccc(NC(=O)COC(=O)c2cc(=O)[nH]c(=O)[nH]2)c1 | inactive
40 | CC/C(=C\c1ccc(Cl)cc1)c1ccncc1 | inactive
41 | COc1cccc(NC(=O)C/C(C)=N/NC(=O)C2CCCCC2)c1 | inactive
42 | O=C(CSc1nnc(COc2ccc(Cl)cc2)n1Cc1ccco1)N1CCNC1=O | inactive
43 | COc1ccc(/C=C(\NC(=O)c2ccc(OCC(C)C)cc2)C(=O)OCc2ccco2)cc1 | 12.6 µM (active)
44 | O=C(CSc1cccc2cccnc12)N/N=C/c1cccnc1 | inactive
45 | CCOC(=O)N1CCC(NC(=O)c2cnn(-c3cccc(C)c3)c2C2CCN(C(=O)OC(C)(C)C)CC2)CC1 | inactive
46 | Cc1cc(C)nc(Nc2cc([N+](=O)[O-])ccc2C)n1 | inactive
47 | Cc1c[n+]([O-])ccc1[N+](=O)[O-] | inactive
48 | COc1ccc(C(=O)Nc2cccc(/C=C(/CCC(=O)O)c3nc4ccccc4s3)c2)cc1 | inactive
49 | O=C1C2C3C=CC(C3)C2C(=O)N1c1ncc([N+](=O)[O-])s1 (stereo not given) | inactive
50 | N#Cc1c(NC(=O)CSc2nc3ccccc3c(=O)n2Cc2ccco2)sc2c1CCCC2 | inactive
51 | CCCCCOC(=O)NCCOC(=O)Nc1ccc(C(=O)OCC)cc1 | 1.03 µM (active)
52 | CC(=O)c1ccc(OC(NC(=O)Cc2ccccc2)C(Cl)(Cl)Cl)cc1 (stereo not given) | inactive
53 | Fc1ccc(-c2nc(Nc3cccc(Cl)c3)nc3c2COc2ccccc2-3)cc1 | inactive
54 | O=C1c2ccccc2C(=O)c2c1cccc2N1CCN(C/C=C/c2ccccc2)CC1 | inactive

Row | SMILES | Potency
55 | NS(=O)(=O)c1ccc(NC(=O)COC(=O)C2(c3ccc(F)cc3)CCCC2)cc1 | inactive
56 | COc1ccccc1OCc1nc2ccccc2s1 | 10 µM (active)
57 | Cc1ccc(/C=N/NC(=O)COc2ccccc2-c2ccccc2)cc1 | 1.64 µM (active)
58 | COC(=O)c1ccccc1NC(=O)c1ccc(COc2ccccc2Cl)o1 | inactive
59 | COc1ccc(CCN(C)CCN2C(=O)c3ccccc3C2=O)cc1OC | inactive
60 | NC1=NC(c2ccc([N+](=O)[O-])cc2)N(c2ccc(F)cc2)C(N)=N1 (stereo not given) | inactive
61 | CCS(=O)(=O)Nc1ccc(C2=NN(S(=O)(=O)c3ccc(F)cc3)C(c3ccco3)C2)cc1 (stereo not given) | 7.3 µM (active)
62 | Cc1ccc(S(=O)(=O)c2nc(-c3cccs3)oc2NCc2cccnc2)cc1 | inactive
63 | O=C(NC(=S)Nc1ccc(Br)cc1F)C1CCCCC1 | inactive
64 | COc1ccc(CNC(=O)CN2C(=O)c3ccccc3S2(=O)=O)cc1 | inactive
65 | Cc1ccc(Nc2c(O)nc[nH]c2=O)cc1C | inactive
66 | CCC(C(=O)NC1CCCC1)N(C(=O)c1snc(C(N)=O)c1N)c1ccc2c(c1)OCCO2 (stereo not given) | inactive
67 | COc1ccc2c(c1)c(=Cc1ccc(N(C)C)cc1)c1cc(-c3ccccc3)[n+](C)n12 | 8.91 µM (active)
68 | Cc1[nH]nc(-c2ccc(OCc3cnn(-c4ccccc4)c3)cc2O)c1Oc1ccc(Cl)cc1 | inactive
69 | Cc1oc2ncnc(N3CCCCC3)c2c1C(=O)N1CCN(c2cccc(Cl)c2)CC1 | inactive
70 | CC12C=C(C=Cc3ccc(F)cc3)C(C)(C1)C(c1ccc(F)cc1)CC2=O (stereo not given) | inactive
71 | N#Cc1ccccc1S(=O)(=O)N1CCN(C(=O)c2cc(-c3ccccc3)nn2-c2ccccc2)CC1 | inactive
72 | Cc1cccc2cc3c(N)c(C(=O)N4CCCc5ccccc54)sc3nc12 | 2.82 µM (active)
73 | CCC1(C)Cc2c(sc3nc(SC)[nH]c(=O)c23)CO1 (stereo not given) | inactive
74 | CC(C)(CO)CNC(=O)c1ccc2[nH]c(O)c(N=Nc3ccc(S(N)(=O)=O)cc3)c2c1 | 1.58 µM (active)
75 | O=C(Cc1ccccc1Cl)N1CCOCC1 | inactive
76 | Nc1ncc(-c2cc3ccccc3oc2=O)s1 | inactive
77 | Cc1ccc(OCC(=O)NNC(=S)NCc2ccccc2)cc1 | inactive
78 | CCOC(=O)c1ccc(NC(=O)C2CCN(S(=O)(=O)c3ccc4c(c3)CCCC(=O)N4)CC2)cc1 | inactive
79 | O=C(NCc1ccc(F)cc1)c1ccc2nc(N3CCCCC3)sc2c1 | inactive
80 | c1c2c(cc3sc(N4CCCCC4)nc13)OCCO2 | 1.58 µM (active)
81 | CN(Cc1cnccn1)C(=O)c1cc(COc2cccc(C(F)(F)F)c2)on1 | inactive

Row | SMILES | Potency
82 | Cc1ccc(S(=O)(=O)NC(=O)Nc2nc(-c3ccc(F)c(F)c3)cs2)cc1 | inactive
83 | O=C(Nc1ccc(N2CCOCC2)cc1)c1ccc2c(c1)OCO2 | inactive
84 | CC1Cc2ccccc2N1S(=O)(=O)c1cccc(C(=O)OCC(=O)N2CCOCC2)c1 (stereo not given) | inactive
85 | O=C(Nc1ncccc1O)c1ccc(S(=O)(=O)N2CCCCCC2)cc1 | inactive
86 | O=C(Nc1nc2ccc([N+](=O)[O-])cc2s1)c1ccncc1 | inactive
87 | COc1ccc(C(=O)OCc2cc(=O)n3ccsc3n2)cc1F | inactive
88 | CC1CCN(C2=NC(=O)/C(=C/c3ccc(O)cc3)S2)CC1 | inactive
89 | CCN(c1ccccc1)S(=O)(=O)c1cccc(C(=O)O)c1 | inactive
90 | O=C(Nc1cccc([N+](=O)[O-])c1)c1ccc2c(c1)OCO2 | inactive
91 | NC(N)=N/N=C/c1ccc(Cl)c([N+](=O)[O-])c1 | inactive
92 | COc1ccc(-c2csc(NC(=O)CCCc3cccs3)n2)cc1 | inactive
93 | O=C(CN1CCN(c2ccccn2)CC1)N1CCc2ccccc21 | inactive
94 | CCOc1ccc2oc(C(=O)N(CC)CC(=O)Nc3ccc(NC(C)=O)cc3)c(C)c2c1 | inactive
95 | COc1cccc(-c2n[nH]c3c2C(c2cccc(O)c2)N(C)C3=O)c1 (stereo not given) | inactive
96 | c1ccc2c(c1)OCC(CNc1ncnc3nc[nH]c13)O2 (stereo not given) | inactive
97 | O=C(Nc1ccccc1C(=O)Nc1ccncc1)c1ccc([N+](=O)[O-])cc1 | inactive
98 | CCOc1ccc(NC(=O)CN(C)C(=O)Cc2sc(C)nc2-c2ccc(F)cc2)cc1OCC | inactive
99 | CCN(CC)c1ccc(S(=O)(=O)N2CCCCC2)cc1NC(=O)C1=COCCO1 | inactive
100 | O=C(COc1ccccc1Cl)Nc1ccc2nc(SCC(=O)N3CCCC3)sc2c1 | inactive
101 | O=C(NC(Nc1nc2ccc([N+](=O)[O-])cc2s1)(C(F)(F)F)C(F)(F)F)c1ccccc1 | 0.92 µM (active)
102 | O=C1/C(=C\c2ccc([N+](=O)[O-])cc2)CS(=O)(=O)C/C1=C/c1ccc([N+](=O)[O-])cc1 | 3.55 µM (active)
103 | C=CCn1c(=N)n(CC(O)COc2ccc(OC)cc2)c2ccccc21 (stereo not given) | inactive
104 | Cc1ccc(S(=O)(=O)N(CC(=O)Nc2cccc([N+](=O)[O-])c2)Cc2ccc(Cl)cc2)cc1 | inactive
105 | CC1=NN(C(N)=S)C(=O)C1N=Nc1cc(Cl)ccc1Cl (stereo not given) | inactive
